According to paper PMC11006913:

These sequences were tested against HOXB9 (Homo sapiens, UniProt P17482 171-250, R186Q) (assay: PBM; 200 nM protein, PBS). Conditions: dsDNA, one strand shown.
HOXB9, sequence (P17482 171-250 R186Q): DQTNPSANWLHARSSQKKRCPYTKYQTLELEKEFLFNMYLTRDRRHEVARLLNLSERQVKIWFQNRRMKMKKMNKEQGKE

Row | Sequence | binding signal
1 | GCCACTTA | 10 upbm affinity estimate (log intensity, higher = more binding, comparable within an allelic series)
2 | CGCCCGAG | 8.29 upbm affinity estimate (log intensity, higher = more binding, comparable within an allelic series)

What follows are sequences tested against T1, NKX2-6 (Homo sapiens, UniProt A6NCS4 118-204, F151L) (assay: PBM; 200 nM protein, PBS). Conditions: dsDNA, one strand shown.
T1 sequence: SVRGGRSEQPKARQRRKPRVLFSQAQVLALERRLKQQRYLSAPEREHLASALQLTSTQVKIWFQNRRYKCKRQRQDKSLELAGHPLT

Row | Sequence | binding signal
3 | AAGTGGAG | 10.6 upbm affinity estimate (log intensity, higher = more binding, comparable within an allelic series)
4 | CTTAAGTA | 10.9 upbm affinity estimate (log intensity, higher = more binding, comparable within an allelic series)
5 | CACTTAGA | 10.8 upbm affinity estimate (log intensity, higher = more binding, comparable within an allelic series)
6 | CACTTTAA | 10.7 upbm affinity estimate (log intensity, higher = more binding, comparable within an allelic series)
7 | CACTTAAC | 11.2 upbm affinity estimate (log intensity, higher = more binding, comparable within an allelic series)
8 | GTACTTAA | 11.2 upbm affinity estimate (log intensity, higher = more binding, comparable within an allelic series)
9 | AATAAGTG | 10.7 upbm affinity estimate (log intensity, higher = more binding, comparable within an allelic series)
10 | ACCACTTA | 11.4 upbm affinity estimate (log intensity, higher = more binding, comparable within an allelic series)
11 | CACTTATA | 11.2 upbm affinity estimate (log intensity, higher = more binding, comparable within an allelic series)
12 | ACACTTAT | 11.1 upbm affinity estimate (log intensity, higher = more binding, comparable within an allelic series)
13 | CTACTTAA | 10.6 upbm affinity estimate (log intensity, higher = more binding, comparable within an allelic series)
14 | CCACTTTA | 10.8 upbm affinity estimate (log intensity, higher = more binding, comparable within an allelic series)
15 | CGGGCTCC | 9.07 upbm affinity estimate (log intensity, higher = more binding, comparable within an allelic series)
16 | ATCAAGTG | 10.7 upbm affinity estimate (log intensity, higher = more binding, comparable within an allelic series)
17 | ATAAGTAC | 10.9 upbm affinity estimate (log intensity, higher = more binding, comparable within an allelic series)
18 | AAGTACCT | 10.6 upbm affinity estimate (log intensity, higher = more binding, comparable within an allelic series)
19 | AAGCACTT | 11 upbm affinity estimate (log intensity, higher = more binding, comparable within an allelic series)
20 | GCACTTAA | 11.6 upbm affinity estimate (log intensity, higher = more binding, comparable within an allelic series)
21 | GCCACTTA | 11.2 upbm affinity estimate (log intensity, higher = more binding, comparable within an allelic series)

The sequences below were run against ALX3 (Homo sapiens, UniProt O95076 139-225, L168V) (assay: PBM; 200 nM protein, PBS). Conditions: dsDNA, one strand shown.
ALX3, sequence (O95076 139-225 L168V): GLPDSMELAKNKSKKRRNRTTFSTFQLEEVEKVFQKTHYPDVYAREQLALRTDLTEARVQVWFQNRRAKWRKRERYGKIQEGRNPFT

Row | Sequence | binding signal
22 | AATTAGCT | 9.87 upbm affinity estimate (log intensity, higher = more binding, comparable within an allelic series)
23 | CTAATTGC | 9.7 upbm affinity estimate (log intensity, higher = more binding, comparable within an allelic series)
24 | CGGGCTCC | 7.45 upbm affinity estimate (log intensity, higher = more binding, comparable within an allelic series)

Each sequence was assayed against PROP1 (Homo sapiens, UniProt O75360 56-141, F88S) (assay: PBM; 200 nM protein, PBS). Conditions: dsDNA, one strand shown.
PROP1, sequence (O75360 56-141 F88S): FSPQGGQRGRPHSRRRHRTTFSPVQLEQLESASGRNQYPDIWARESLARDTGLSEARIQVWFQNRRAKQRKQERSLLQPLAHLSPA

Row | Sequence | binding signal
25 | AATTAGCT | 7.6 upbm affinity estimate (log intensity, higher = more binding, comparable within an allelic series)
26 | CCCGGCGG | 6.39 upbm affinity estimate (log intensity, higher = more binding, comparable within an allelic series)
27 | CTAATTGC | 7.41 upbm affinity estimate (log intensity, higher = more binding, comparable within an allelic series)
28 | ACGGCTGG | 6.67 upbm affinity estimate (log intensity, higher = more binding, comparable within an allelic series)
29 | CTACTTAA | 7.26 upbm affinity estimate (log intensity, higher = more binding, comparable within an allelic series)
30 | CGCCCGAG | 6.6 upbm affinity estimate (log intensity, higher = more binding, comparable within an allelic series)

Each sequence was assayed against MSX2 (Homo sapiens, UniProt P35548 130-214, F161Y) (assay: PBM; 200 nM protein, PBS). Conditions: dsDNA, one strand shown.
MSX2, sequence (P35548 130-214 F161Y): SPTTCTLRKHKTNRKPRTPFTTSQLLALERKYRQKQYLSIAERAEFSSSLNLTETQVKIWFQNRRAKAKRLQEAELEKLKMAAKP

Row | Sequence | binding signal
31 | AATTAGCT | 12.9 upbm affinity estimate (log intensity, higher = more binding, comparable within an allelic series)
32 | CTAATTGC | 13.6 upbm affinity estimate (log intensity, higher = more binding, comparable within an allelic series)
33 | CGGGCTCC | 8.87 upbm affinity estimate (log intensity, higher = more binding, comparable within an allelic series)

What follows are sequences tested against HESX1 (Homo sapiens, UniProt Q9UBX0 95-180, F115L) (assay: PBM; 200 nM protein, PBS). Conditions: dsDNA, one strand shown.
HESX1, sequence (Q9UBX0 95-180 F115L): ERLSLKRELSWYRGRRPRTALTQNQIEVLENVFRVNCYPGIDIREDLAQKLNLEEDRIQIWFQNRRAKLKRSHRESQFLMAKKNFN

Row | Sequence | binding signal
34 | AATTAGCT | 7.79 upbm affinity estimate (log intensity, higher = more binding, comparable within an allelic series)
35 | CACTTAGA | 6.78 upbm affinity estimate (log intensity, higher = more binding, comparable within an allelic series)
36 | CTAATTGC | 7.52 upbm affinity estimate (log intensity, higher = more binding, comparable within an allelic series)
37 | CTTCCGTC | 6.61 upbm affinity estimate (log intensity, higher = more binding, comparable within an allelic series)
38 | CCGCGTCG | 6.48 upbm affinity estimate (log intensity, higher = more binding, comparable within an allelic series)
39 | CCAGCGCG | 6.43 upbm affinity estimate (log intensity, higher = more binding, comparable within an allelic series)

These sequences were tested against VAX1 (Homo sapiens, UniProt Q5SQQ9 86-172, T142I) (assay: PBM; 200 nM protein, PBS). Conditions: dsDNA, one strand shown.
VAX1, sequence (Q5SQQ9 86-172 T142I): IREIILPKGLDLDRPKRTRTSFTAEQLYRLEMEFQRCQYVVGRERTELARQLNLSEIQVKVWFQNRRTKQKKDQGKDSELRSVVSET

Row | Sequence | binding signal
40 | ACGGCGGC | 7.25 upbm affinity estimate (log intensity, higher = more binding, comparable within an allelic series)
41 | CTAATTGC | 12.9 upbm affinity estimate (log intensity, higher = more binding, comparable within an allelic series)
42 | CGGGCTCC | 6.61 upbm affinity estimate (log intensity, higher = more binding, comparable within an allelic series)

What follows are sequences tested against T2, PAX4 (Homo sapiens, UniProt O43316 9-242, R227W) (assay: PBM; 200 nM protein, PBS). Conditions: dsDNA, one strand shown.
T2 sequence: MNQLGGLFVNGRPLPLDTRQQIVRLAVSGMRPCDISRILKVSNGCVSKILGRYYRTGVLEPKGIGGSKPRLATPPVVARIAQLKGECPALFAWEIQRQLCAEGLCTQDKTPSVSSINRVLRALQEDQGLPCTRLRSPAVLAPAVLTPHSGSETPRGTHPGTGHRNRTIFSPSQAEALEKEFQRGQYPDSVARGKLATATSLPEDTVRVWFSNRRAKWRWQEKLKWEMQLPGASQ

Row | Sequence | binding signal
43 | AATTAGCT | 10.9 upbm affinity estimate (log intensity, higher = more binding, comparable within an allelic series)
